Measurements as given in the supplement of paper PMC8728848.
Only a selection was taken, and the strongest signals are over-represented in it overall.

Columns and labels:
Experiment in all cases: glycan array binding signal (z-score within array); higher = stronger binding
Conditions in all cases: glycan notation: IUPAC condensed, linker removed
[1] = target: Gal(b1-4)GlcNAc(b1-3)Gal(b1-4)GlcNAc(b1-3)Gal(b1-4)GlcNAc(b1-3)Gal(b1-4)GlcNAc(b1-2)Man(a1-3)[Gal(b1-4)GlcNAc(b1-3)Gal(b1-4)GlcNAc(b1-3)Gal(b1-4)GlcNAc(b1-3)Gal(b1-4)GlcNAc(b1-2)Man(a1-6)]Man(b1-4)GlcNAc(b1-4)[Fuc(a1-6)]GlcNAc
Outline: (§1)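 Glycan array data were curated from 3228 arrays in the Consortium for Functional Glycomics database and kept only where the protein sequence was available. Glycan names were converted to IUPAC-condensed notation, and columns mapping to the same glycan were averaged. The binding signal is a within-array Z-score, averaged across arrays of the same protein sequence at different concentrations or buffers and across linkers. Negative Z-scores can be read as non-binding.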

[2] = target: Gal(b1-4)GlcNAc(b1-3)Gal(b1-4)GlcNAc(b1-3)Gal(b1-4)GlcNAc(b1-3)Gal(b1-4)GlcNAc(b1-2)[Gal(b1-4)GlcNAc(b1-3)Gal(b1-4)GlcNAc(b1-3)Gal(b1-4)GlcNAc(b1-3)Gal(b1-4)GlcNAc(b1-6)]Man(a1-6)[Gal(b1-4)GlcNAc(b1-3)Gal(b1-4)GlcNAc(b1-3)Gal(b1-4)GlcNAc(b1-3)Gal(b1-4)GlcNAc(b1-2)Man(a1-3)]Man(b1-4)GlcNAc(b1-4)[Fuc(a1-6)]GlcNAc
Outline: as §1

[3] = target: Gal(b1-4)GlcNAc(b1-3)Gal(b1-4)GlcNAc(b1-3)Gal(b1-4)GlcNAc(b1-3)Gal(b1-4)GlcNAc(b1-3)Gal(b1-4)GlcNAc(b1-2)Man(a1-3)[Gal(b1-4)GlcNAc(b1-3)Gal(b1-4)GlcNAc(b1-3)Gal(b1-4)GlcNAc(b1-3)Gal(b1-4)GlcNAc(b1-3)Gal(b1-4)GlcNAc(b1-2)Man(a1-6)]Man(b1-4)GlcNAc(b1-4)GlcNAc
Outline: as §1

[4] = target: Gal(b1-4)GlcNAc(b1-3)Gal(b1-4)GlcNAc(b1-3)Gal(b1-4)GlcNAc(b1-3)Gal(b1-4)GlcNAc(b1-3)Gal(b1-4)GlcNAc(b1-2)Man(a1-3)[Gal(b1-4)GlcNAc(b1-3)Gal(b1-4)GlcNAc(b1-3)Gal(b1-4)GlcNAc(b1-3)Gal(b1-4)GlcNAc(b1-3)Gal(b1-4)GlcNAc(b1-2)Man(a1-6)]Man(b1-4)GlcNAc(b1-4)[Fuc(a1-6)]GlcNAc
Outline: as §1

[5] = target: Gal(b1-4)GlcNAc(b1-3)Gal(b1-4)GlcNAc(b1-3)Gal(b1-4)GlcNAc(b1-3)Gal(b1-4)GlcNAc(b1-3)Gal(b1-4)GlcNAc(b1-2)[Gal(b1-4)GlcNAc(b1-3)Gal(b1-4)GlcNAc(b1-3)Gal(b1-4)GlcNAc(b1-3)Gal(b1-4)GlcNAc(b1-3)Gal(b1-4)GlcNAc(b1-6)]Man(a1-6)[Gal(b1-4)GlcNAc(b1-3)Gal(b1-4)GlcNAc(b1-3)Gal(b1-4)GlcNAc(b1-3)Gal(b1-4)GlcNAc(b1-3)Gal(b1-4)GlcNAc(b1-2)Man(a1-3)]Man(b1-4)GlcNAc(b1-4)[Fuc(a1-6)]GlcNAc
Outline: as §1

[6] = target: Gal(b1-4)GlcNAc(b1-3)Gal(b1-4)GlcNAc(b1-3)Gal(b1-4)GlcNAc(b1-3)Gal(b1-4)GlcNAc(b1-3)Gal(b1-4)GlcNAc(b1-3)Gal(b1-4)GlcNAc(b1-2)Man(a1-3)[Gal(b1-4)GlcNAc(b1-3)Gal(b1-4)GlcNAc(b1-3)Gal(b1-4)GlcNAc(b1-3)Gal(b1-4)GlcNAc(b1-3)Gal(b1-4)GlcNAc(b1-3)Gal(b1-4)GlcNAc(b1-2)Man(a1-6)]Man(b1-4)GlcNAc(b1-4)GlcNAc
Outline: as §1

[7] = target: Gal6S(b1-4)GlcNAc
Outline: as §1

[8] = target: GalNAc(b1-3)Gal(a1-6)Gal(b1-4)Glc
Outline: as §1

[9] = target: GalNAc3S(b1-4)GlcNAc3S
Outline: as §1

[10] = target: GalNAc4S6S(b1-4)GlcNAc
Outline: as §1

[11] = target: GlcNAc(a1-4)Gal(b1-4)GlcNAc(b1-3)Gal(b1-4)[Fuc(a1-3)]GlcNAc(b1-3)Gal(b1-4)[Fuc(a1-3)]GlcNAc
Outline: as §1

[12] = target: GlcNAc(b1-2)Man(a1-3)[GlcNAc(b1-4)][GlcNAc(b1-2)Man(a1-6)]Man(b1-4)GlcNAc(b1-4)GlcNAc
Outline: as §1

[13] = target: GlcNAc(b1-3)Gal(b1-4)GlcNAc(b1-3)Gal(b1-4)GlcNAc(b1-3)Gal(b1-4)GlcNAc(b1-3)Gal(b1-4)GlcNAc(b1-2)Man(a1-3)[GlcNAc(b1-3)Gal(b1-4)GlcNAc(b1-3)Gal(b1-4)GlcNAc(b1-3)Gal(b1-4)GlcNAc(b1-3)Gal(b1-4)GlcNAc(b1-2)Man(a1-6)]Man(b1-4)GlcNAc(b1-4)GlcNAc
Outline: as §1

[14] = target: GlcNAc(b1-3)Gal(b1-4)GlcNAc(b1-3)Gal(b1-4)GlcNAc(b1-3)Gal(b1-4)GlcNAc(b1-3)Gal(b1-4)GlcNAc(b1-2)Man(a1-3)[GlcNAc(b1-3)Gal(b1-4)GlcNAc(b1-3)Gal(b1-4)GlcNAc(b1-3)Gal(b1-4)GlcNAc(b1-3)Gal(b1-4)GlcNAc(b1-2)Man(a1-6)]Man(b1-4)GlcNAc(b1-4)[Fuc(a1-6)]GlcNAc
Outline: as §1

[15] = target: GlcNAc(b1-3)Man
Outline: as §1

[16] = target: GlcNAc6S(b1-3)Gal(b1-4)GlcNAc
Outline: as §1

[17] = target: Neu5Ac(a2-3)Gal(b1-3)GalNAc(b1-3)Gal(a1-4)Gal(b1-4)Glc
Outline: as §1

[18] = target: Neu5Ac(a2-3)Gal(b1-3)GalNAc(b1-4)[Neu5Ac(a2-8)Neu5Ac(a2-3)]Gal(b1-4)Glc
Outline: as §1

[19] = target: Neu5Ac(a2-3)Gal(b1-3)[Fuc(a1-4)]GlcNAc(b1-3)Gal(b1-3)[Fuc(a1-4)]GlcNAc
Outline: as §1

[20] = target: Neu5Ac(a2-3)Gal(b1-4)GlcNAc(b1-2)Man
Outline: as §1

[21] = target: Neu5Ac(a2-3)Gal(b1-4)GlcNAc(b1-2)[Neu5Ac(a2-3)Gal(b1-4)GlcNAc(b1-4)]Man(a1-3)[GlcNAc(b1-4)][Neu5Ac(a2-3)Gal(b1-4)GlcNAc(b1-4)Man(a1-6)]Man(b1-4)GlcNAc(b1-4)GlcNAc
Outline: as §1

[22] = target: Neu5Ac(a2-3)Gal(b1-4)GlcNAc(b1-3)Gal(b1-4)GlcNAc(b1-6)[Gal(b1-3)]GalNAc
Outline: as §1

[23] = target: Neu5Ac(a2-3)Gal(b1-4)GlcNAc(b1-6)GalNAc
Outline: as §1

[24] = target: Neu5Ac(a2-3)GalNAc(b1-4)GlcNAc
Outline: as §1

[25] = target: Neu5Ac(a2-3)[GalNAc(b1-4)]Gal(b1-4)GlcNAc(b1-3)GalNAc
Outline: as §1

[26] = target: Neu5Ac(a2-6)Gal(b1-4)GlcNAc(b1-3)Gal(b1-4)GlcNAc(b1-3)Gal(b1-4)GlcNAc(b1-2)Man(a1-3)[Neu5Ac(a2-6)Gal(b1-4)GlcNAc(b1-3)Gal(b1-4)GlcNAc(b1-3)Gal(b1-4)GlcNAc(b1-2)Man(a1-6)]GalNAc
Outline: as §1

[27] = target: Neu5Ac(a2-6)Gal(b1-4)GlcNAc(b1-3)Gal(b1-4)GlcNAc(b1-6)[Gal(b1-3)]GalNAc
Outline: as §1

[28] = target: Neu5Ac(a2-8)Neu5Ac(a2-3)Gal(b1-4)Glc
Outline: as §1

B1: LBL-152 (Laetiporus bicolor), B0D650 (protein)
chain: MSNEYNPPLGIAFRLCGLASDRVLFSRVSPSPEVFHHPKSEVYPDQWFVAIPGSGQNAGCYAIKSKNTGKVLFSRMSPDPRVGHIDGDGKYPDNWFKFEAGSGKYAGYFRLRAVASDTVLVSRTSTGTDTQVINYPATSAKYDDQYFTILFDHHHHHH
glycan array binding signal (z-score) [1]: 8.72
glycan array binding signal (z-score) [2]: 6.24
glycan array binding signal (z-score) [3]: 10.6
glycan array binding signal (z-score) [4]: 9.73
glycan array binding signal (z-score) [5]: 7.26
glycan array binding signal (z-score) [6]: 5.94
glycan array binding signal (z-score) [7]: -0.151
glycan array binding signal (z-score) [8]: -0.159
glycan array binding signal (z-score) [9]: -0.163
glycan array binding signal (z-score) [10]: -0.15
glycan array binding signal (z-score) [11]: -0.147
glycan array binding signal (z-score) [12]: -0.153
glycan array binding signal (z-score) [13]: 3.47
glycan array binding signal (z-score) [14]: 4.51
glycan array binding signal (z-score) [15]: -0.156
glycan array binding signal (z-score) [16]: -0.157
glycan array binding signal (z-score) [17]: -0.15
glycan array binding signal (z-score) [18]: -0.145
glycan array binding signal (z-score) [19]: -0.147
glycan array binding signal (z-score) [20]: -0.149
glycan array binding signal (z-score) [21]: -0.16
glycan array binding signal (z-score) [22]: -0.162
glycan array binding signal (z-score) [23]: -0.16
glycan array binding signal (z-score) [24]: -0.153
glycan array binding signal (z-score) [25]: -0.151
glycan array binding signal (z-score) [26]: -0.134
glycan array binding signal (z-score) [27]: -0.154
glycan array binding signal (z-score) [28]: -0.157
